This passage reports growth inhibition results from PubChem BioAssay (NCI).

“And” between values parts separate entries of the source, which are not always exact repeats. Equal values may be shown once. About 79,000 compounds went through this panel and 15% of them were active in at least one assay; those are over-represented in the sample as a whole. The source made the active and inactive calls. No stated cut-off is given here; in the data, active means growth inhibition above about 70%; inactive means the rest.

This test is described as follows: NCI Yeast Anticancer Drug Screen. Data for the mlh1 rad18 strain (AID 175). Conditions: S. cerevisiae mlh1 rad18 strain growth inhibition; at 5.0 µM (retest, dose inferred, filed as 0.5); stronger effect = higher value. In short, it runs like this: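 Yeast w/ defined DNA-repair lesions; compound exposure; growth vs vehicle controls → % inhibition.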
As to `OCC1OC(n2cnc3c(=S)nc[nH]c32)C(O)C1O` (configuration not stated), the growth inhibition was -13% (inactive).

Turning to `CCOC(=O)C(C(=O)c1ccccc1)C(=O)c1ccccc1`, the growth inhibition is 35% (inactive).

In the case of `COC1/C=C\C=C(/C)C(=O)Nc2cc3nc4ccc(Br)cc4oc-3c(c2=O)CC(C)CC(OC)C(O)C(C)/C=C(\C)C1OC(N)=O` (configuration not stated), the growth inhibition is 57% (inactive).

On to `Nc1ccc([N+](=O)[O-])c(S(=O)(=O)O)c1`, for which the growth inhibition was -139% (inactive).

For `CCOc1ccc2ccccc2c1C(Cc1ccc(Cl)cc1)NCCO` (configuration not stated), the growth inhibition was 1% (inactive).

With `O=C1C(=Cc2ccc(O)cc2)N=C(c2ccccc2)N1n1c(-c2ccccc2)nc2ccccc2c1=O`, the growth inhibition was 12% (inactive).

In the case of `Cc1nc2ccccc2cc1CCl`, the growth inhibition is -122% (inactive).

Regarding `Cc1cc(NS(=O)(=O)c2ccc(N=Nc3cc(N=Nc4ccc(S(=O)(=O)Nc5cc(C)nc(C)n5)cc4)c4c(NC(=O)C(Cl)Cl)cccc4c3OC(=O)C(Cl)Cl)cc2)nc(C)n1` (tested in a mixture with another compound), the growth inhibition is 21% (inactive).

Consider `CCCCCCN(CCCCCC)C(=O)C1=C(C)NC(C)=C(C(=O)N(CCCCCC)CCCCCC)C1`, for which the growth inhibition is -1% (inactive).

In the case of `O=[N+]([O-])Cc1cnc2nncn2n1`, the growth inhibition is -12% (inactive).

Regarding `COc1ccc(N/N=C(\CCN(C)C)c2ccccc2)cc1`, the growth inhibition was 12% (inactive).

For `O=C(O)/C(=C(/c1ccccc1)c1ccc(Cl)cc1)c1ccccc1`, the growth inhibition is 69% (inactive).

`c1ccc([P+](CCCCCCCC[P+](c2ccccc2)(c2ccccc2)c2ccccc2)(c2ccccc2)c2ccccc2)cc1`: the growth inhibition is 73% (active).

For the molecule `OCCNc1nc(NCCO)c2nc(-c3ccccc3)c(-c3ccccc3)nc2n1`, the growth inhibition is 5% (inactive) and -1% (inactive).

On to `OC(c1ccccc1)(c1ccccc1)c1ccccc1` (tested in a mixture with another compound), for which the growth inhibition is -6% (inactive).

Consider `CC(=O)Nc1c(Cl)c(Cl)c2c(c1Cl)Cc1cc(Cl)ccc1-2`, for which the growth inhibition was 99% (active).

With `Cc1cc(C)nc(NS(=O)(=O)c2ccc(Nc3c4ccccc4nc4c(C(=O)NCCCN(CCO)CCO)cccc34)cc2)n1`, the growth inhibition was -7% (inactive).

Consider `CCn1c2ccccc2c2ccc(N=Cc3ccc(N(C)C)cc3)cc21`, for which the growth inhibition was 5% (inactive).

For `O=C(C(=Cc1ccccc1)C(=O)c1ccccc1)c1ccccc1`, the growth inhibition was 69% (inactive).

With `c1ccc(C2=NC(c3ccccc3)=NS(S3=NC(c4ccccc4)=NC(c4ccccc4)=N3)=N2)cc1` (configuration not stated), the growth inhibition was 18% (inactive).

Regarding `Nc1nc(-c2ccccn2)cc2ccccc12`, the growth inhibition was 29% (inactive).

With `CCN(CC)CCCn1c2cc(=O)c(=O)cc-2[nH]c2cc(C)ccc21`, the growth inhibition was 3% (inactive).

Consider `COc1cc(O)ccc1C(=S)SC`, for which the growth inhibition was 12% (inactive).

As for `O=[N+]([O-])C1=C(c2ccccc2)SC=C(c2ccccc2)S1`, the growth inhibition is -9% (inactive) and 17% (inactive).

On to `N#CC1(C2SCCS2=O)C2=C(C(=O)c3ccccc3C2=O)N2CCCC21` (configuration not stated), for which the growth inhibition is 17% (inactive).

With `O=C1C=CC(=O)C(C2OC(=O)C(Br)=C2Br)=C1` (configuration not stated), the growth inhibition was -25% (inactive).

On to `CN1CCN(CCCN2c3ccccc3Sc3ccc(C(F)(F)F)cc32)CC1`, for which the growth inhibition is -8% (inactive) and -9% (inactive).

Regarding `Cc1ccc(S(=O)(=O)C23C(N=NC2(C)C)C3(C)C)cc1` (configuration not stated), the growth inhibition is -1% (inactive).

For `COC(=O)C(=O)C(C(=O)C(c1ccccc1)c1ccccc1)c1nc2n(c1O)/C(=N/C(=O)Nc1ccc(Cl)cc1)N=N2` (configuration not stated), the growth inhibition is -3% (inactive).

Regarding `O=C(O)c1ccc2c(c1)Cc1cc([N+](=O)[O-])ccc1-2`, the growth inhibition is 4% (inactive).

For the molecule `O=c1[nH]c2cc([N+](=O)[O-])ccc2nc1/C=C(\O)c1ccc([N+](=O)[O-])cc1`, the growth inhibition is 6% (inactive).

For the molecule `c1ccc(C(c2ccccc2)n2ccnc2)cc1`, the growth inhibition is -72% (inactive).

Regarding `c1ccc2c(c1)CNc1ccccc1-2`, the growth inhibition is 3% (inactive).

On to `COC(=O)c1nnn(-c2ccc(S(N)(=O)=O)cc2)c1N`, for which the growth inhibition was -13% (inactive).

In the case of `COC(=O)c1ccc(O)c(OC)c1`, the growth inhibition is -4% (inactive).

Regarding `O=c1[nH]c(SCc2c(Cl)c(Cl)c(Cl)c(Cl)c2Cl)nc(=S)[nH]1`, the growth inhibition is 2% (inactive).

For the molecule `Cc1nc2c(ccc3[nH]c4ccccc4c32)s1`, the growth inhibition was 10% (inactive).
